We go through 71 molecules from PubChem BioAssay AID1117359 (Southern Research Institute, 2015).

The whole screen tested about 1,500 compounds, of which about 460 (31%) were called active. Not all results are given here. Entries with a potency or affinity are not part of this list. Values without a mark were called inactive.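 The calls were made as follows: active = viability at or below 80% at any tested concentration, marking the compound as toxic; inactive = the rest.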

The nature of the assay: THP-1 cell cytotoxicity, dose response, cytotoxicity control for Vif-APOBEC3G degradation inhibitor project, THP-1 cells (AID 1117359). Particulars: THP-1 viability, CellTiter-Glo luminescence, 72 h; series mostly up to 40 µM; viability: at the top concentration.
Usually viability stands for a read-out of living cells in per cent, often relative to untreated cells. Consider `O=[N+]([O-])c1cc2oc3c(c2c(C=NCc2ccncc2)c1O)CCCC3`, for which the “viability” value was 110%.
In the case of `COc1cc2c3c(c1OC)C1(C=CC(=O)C=C1)CC3N(C(=O)CCC(=O)O)CC2` (stereo unspecified), the “viability” value is 103%.
For `O=C(CCCCl)Nc1nc(-c2ccc3c(c2)OCCO3)cs1`, the “viability” value was 98.4%.
As for `COc1ccc(O)c(N)c1`, the “viability” value was 99.5%.
The same measure for `Oc1ccc(-c2cn3c(n2)SCC3)cc1O`: 97.9%; for `COc1ccc(OC)c(N/C(C)=C/C(=O)c2ccc(C)o2)c1`: 89.8%; for `CCCCCC#CCC#CCC#CCC#CCCCC(=O)O`: 83%.
Consider `CC(=O)Nc1cccc(-c2cc(-c3c(Cl)cccc3Cl)no2)c1`, for which the “viability” value is 95.7%.
Turning to `COc1ccc(NC(=O)/C=C/c2ccc(S(=O)(=O)N3CCOCC3)cc2)cc1`, the “viability” value is 97.8%.
Turning to `Cc1cc(-c2n[nH]c(=S)n2/N=C/C=C/c2ccco2)n[nH]1`, the “viability” value was 108%.
Regarding `COc1ccc(C)cc1NC(=O)COC(=O)CCC(=O)c1cccs1`, the “viability” value is 106%.
In the case of `N#Cc1ccccc1CN1C(=O)S/C(=C/c2cccn2-c2ccc(C(=O)O)cc2)C1=O` it was 109%; in that of `O=C(NCC(c1ccco1)N1CCCC1)c1cccc(S(=O)(=O)N2CCCCC2)c1` (stereo unspecified), 89.7%.
In the case of `COc1cc(C(C2C(=O)CC(C)(C)CC2=O)C2C(=O)CC(C)(C)CC2=O)cc(OC)c1OC`, the “viability” value was 96%.
In the case of `O=C(NC1CC1)c1cc(-c2ccco2)nc2ccccc12`, the “viability” value was 87.3%.
`COCCNC(=O)Nc1ccc2nc(-c3ccco3)c(-c3ccco3)nc2c1`: the “viability” value is 114%.
In the case of `CC(C)CN(C(=O)CN1CCN(S(=O)(=O)c2ccccc2)CC1)c1c(N)n(CC(C)C)c(=O)[nH]c1=O` it was 118%; in that of `COC(=O)[C@@]1(Cc2ccc(OC)cc2)[C@H]2c3cc(C(=O)N(C)C)n(C[C@H](O)CO)c3C[C@H]2CN1C(=O)c1ccccc1`, 83.2%; in that of `O=C(Nc1nnc(C2CC2)s1)c1ccc(S(=O)(=O)c2ccccc2)cc1`, 94.8%.
On to `Cc1nc(C)c(C(=O)Nc2nc3c(C)cccc3s2)o1`, for which the “viability” value is 92.6%.
The same measure for `S=c1[nH]nc(COc2ccc(Cl)cc2)o1`: 103%; for `CCCCCCNS(=O)(=O)c1ccccc1Br`: 87%.
As for `Clc1ncnc2scc(-c3ccccc3)c12`, the “viability” value was 84.7%.
Take `Nc1ccc(S(=O)(=O)c2cc(O)c3ccccc3c2O)cc1`: the “viability” value is 89.9%.
On to `CCOC(=O)/C(C#N)=C/c1c(OCC)n(CC)c2ccccc12`, for which the “viability” value is 91.8%.
Consider `COc1ccc(CCN2C(=O)CC(Nc3ccc(N4CCOCC4)cc3)C2=O)cc1OC` (stereo unspecified), for which the “viability” value was 96.4%.
For the molecule `O=C1CCC(CCC(=O)N2CCCC(C(=O)c3ccc4c5c(cccc35)CC4)C2)=NN1` (stereo unspecified), the “viability” value is 81.3%.
Turning to `Nc1cc(N)c(OCC(F)(F)F)cc1OCC(F)(F)F`, the “viability” value was 98.8%.
`CC(=O)c1ccc2c(c1)C1C=CCC1C(c1ccncc1)N2` (stereo unspecified): the “viability” value is 86.5%.
Consider `Cc1cccc(Cc2nnc(CCC(=O)N(C)C3CCOC3)o2)c1` (stereo unspecified), for which the “viability” value is 95.4%.
For `CCCCn1c(N)c(N(CCC(C)C)C(=O)C2=NN(c3cc(C)ccc3C)C(=O)CC2)c(=O)[nH]c1=O`, the “viability” value is 89.7%.
For the molecule `CNc1ccc(Br)cc(C(=O)/C=C/c2cc(OC)ccc2OC)c1=O`, the “viability” value is 82.2%.
Turning to `COc1ccccc1NS(=O)(=O)c1cccs1`, the “viability” value was 92.4%.
On to `CN(C)S(=O)(=O)c1cccc(NC(=S)N/N=C/c2ccc(O)c(O)c2O)c1`, for which the “viability” value is 92.7%.
For the molecule `Cc1ccc(C=C2C(Cl)=C(Cl)C(Cl)=C2Cl)cc1`, the “viability” value is 91%.
In the case of `COC(=O)COc1ccc(S(=O)(=O)Nc2ccc(C(N)=O)cc2)cc1C` it was 97.2%.
`O=C1CSC(c2cccnc2)N1Cc1cccnc1` (stereo unspecified): the “viability” value was 109%.
In the case of `Cc1cc(C)c(C(=O)/C=C/c2ccco2)c(=O)[nH]1` it was 88.5%; in that of `N#CC(C#N)=Cc1cccn1-c1ccc(C(=O)O)cc1`, 101%.
In the case of `CCOC(=O)CN(C(=O)CSc1nnc(COc2ccc(OC)cc2)n1CC)c1ccccc1` it was 87.8%; in that of `O=C(O)CCCNc1cc(N2CCC3(CC2)OCCO3)c2noc3c2c1C(=O)c1ccccc1-3`, 89.7%; in that of `Cc1ccc(NC(=O)CSc2nc(CSc3ccc(C)cc3)cc(=O)[nH]2)cc1`, 103%.
Regarding `COc1ccc(N(CC(=O)NCCC2=CCCCC2)S(=O)(=O)c2ccccc2)cc1`, the “viability” value is 83.4%.
`COc1cc([N+](=O)[O-])c(N2CCOCC2)c([N+](=O)[O-])c1OC`: the “viability” value was 87%.
For the molecule `CC(C)C1Nc2ccc(C(=O)O)cc2C2C=CCC21` (stereo unspecified), the “viability” value was 87.3%.
On to `O=C1NN(c2ccc(Cl)cc2)C(=O)/C1=C\c1ccc(-c2cccc(C(=O)O)c2)o1`, for which the “viability” value was 97.9%.
Turning to `Fc1cc(F)cc(NC(=S)NCCCN2CCOCC2)c1`, the “viability” value was 106%.
As for `CC(C)OP(=O)(OC(C)C)C(O)c1ccc(N(C)C)cc1` (stereo unspecified), the “viability” value was 111%.
Consider `Cc1ccc(Oc2ccc(/C=N/O)cn2)cc1`, for which the “viability” value was 89.2%.
On to `CCOC(=O)C(C#N)(Cc1ccc2ccccc2n1)Cc1ccc2ccccc2n1`, for which the “viability” value is 83.9%.
Take `O=C(CCl)N1N=C(c2ccco2)CC1c1ccco1` (stereo unspecified): the “viability” value was 108%.
Regarding `Cc1cccc(NC(=O)CNC(=O)c2cccc(-n3cccc3)c2)c1C`, the “viability” value is 95.8%.
In the case of `C/C(N)=C(/C#N)C(=O)CSc1nnc(Nc2c(C)cccc2C)s1`, the “viability” value was 92.9%.
For the molecule `O=C(O)CCCCC1SCC2NC(=O)NC21` (stereo unspecified), the “viability” value is 118%.
On to `CN(C(=O)CSc1ncnc2sccc12)C1CCCCC1`, for which the “viability” value was 93.3%.
With `O=C(O)CC(C(=O)O)N1C(=O)/C(=C/C=C/c2ccco2)SC1=S` (stereo unspecified), the “viability” value was 97.4%.
Turning to `O=C1/C(=C/C=C/c2ccco2)SC(=S)N1c1ccc(O)cc1`, the “viability” value is 83.6%.
The same measure for `CC(C)(C)C1CCC(OC(=O)C[N+]2(C)CCCCC2)CC1` (stereo unspecified): 82.8%; for `CCOc1ccccc1C(=S)NC1CCCCC1`: 101%; for `Cc1nn(CC(=O)NC2CC2)c(C)c1S(=O)(=O)N(C)C`: 102%.
In the case of `CC(C)(C)c1cc(N/C=C\c2nnnn2-c2ccc(Br)cc2)no1`, the “viability” value was 102%.
For `CC1CCN(Cc2c(O)ccc3c2O/C(=C\c2ccco2)C3=O)CC1`, the “viability” value is 85.3%.
With `O=C1OC(c2ccc(F)cc2)=C/C1=C\c1ccc([N+](=O)[O-])o1`, the “viability” value is 88%.
As for `CCCSC1=N/C(=C\c2ccc([N+](=O)[O-])o2)C(=O)S1`, the “viability” value is 98.9%.
Consider `CCOc1ccc(NC(=O)C2CCCN(S(=O)(=O)c3c(C)n[nH]c3C)C2)cc1` (stereo unspecified), for which the “viability” value is 102%.
For the molecule `Cc1ccc(C)c(/C(O)=C2/C(=O)C(=O)N(CCN3CCOCC3)C2c2ccco2)c1` (stereo unspecified), the “viability” value was 99.1%.
Regarding `CNc1ccc(Br)cc(C(=O)/C=C/c2ccc(OC)cc2OC)c1=O`, the “viability” value was 98.3%.
With `CC(=O)c1c(C)[nH]c(C(=O)OCC(=O)C(C)(C)C)c1C`, the “viability” value was 92.6%.
With `COC(=O)c1sccc1NC(=O)CC1C(=O)NCCN1C(=O)Nc1ccccc1` (stereo unspecified), the “viability” value is 101%.
For the molecule `N#C/C(=C/c1ccc(Br)o1)C(N)=S`, the “viability” value was 85.2%.
In the case of `COc1ccc(NC(=O)O/N=C/c2ccccc2Cl)cc1` it was 102%.
